Test systems include HT29 colon; SNB-75 CNS; SNB-19 CNS; U251 CNS; PC-3 prostate; SK-MEL-5 melanoma; UACC-62 melanoma; LOX IMVI melanoma; SK-MEL-28 melanoma; SK-MEL-2 melanoma.
Holding throughout (assay): NCI-60 one-dose screen, 48 h (100 = growth as untreated, 0 = no growth, -100 = all killed)
Holding throughout (settings): 10 µM

We go through 14 molecules from PubChem BioAssay (NCI).

Compounds without any hit were thinned out: in the full panel of roughly 83,000, 20% have a hit.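 A percent growth of 40 corresponds to 60% growth inhibition; 0 means no net growth; -100 means all cells died. Active threshold: below 10.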 Unmarked numbers belong to inactive results. Active and inactive are the calls of the source.

Take `COc1ccccc1CNCCCN1C(=O)c2ccc3c4c(ccc(c24)C1=O)C(=O)N(CCCN)C3=O`: the growth was -51.1% (active) with HT29 colon; 39.3% in the test on SNB-75 CNS; -5.76% (active) with SNB-19 CNS; -46.6% (active) in the test with U251 CNS; -8.32% (active) in the test with PC-3 prostate; -97.5% (active) with SK-MEL-5 melanoma. The growth in the test on UACC-62 melanoma was -90.2% (active); in the test on LOX IMVI melanoma, -61% (active); with SK-MEL-28 melanoma, 5.1% (active); in the test with SK-MEL-2 melanoma, -57.3% (active).
With `CCC(=O)N1C/C(=C/c2ccc(Br)cc2)C(=O)/C(=C/c2ccc(Br)cc2)C1`, the growth in the test with HT29 colon is -58.9% (active); in the test with SNB-75 CNS, 1.74% (active); with SNB-19 CNS, -32.7% (active); in the test on U251 CNS it was -81.4% (active); in the test on PC-3 prostate, -42.8% (active); in the test on SK-MEL-5 melanoma, -53.8% (active). In addition, the growth in the test with UACC-62 melanoma was -80.3% (active); in the test on LOX IMVI melanoma it was -87.7% (active); with SK-MEL-28 melanoma, -72.4% (active); with SK-MEL-2 melanoma, -33.8% (active).
For the molecule `CCN(CC)CCOc1nc2ccc(OC)cc2c2c1-c1ccc(OC)cc1C2=O`, the growth in the test on HT29 colon is -61.4% (active); in the test on SNB-75 CNS, -1.45% (active); in the test with SNB-19 CNS, 33.5%; in the test on U251 CNS, -87.9% (active); in the test with PC-3 prostate it was -0.151% (active); with SK-MEL-5 melanoma, -36.1% (active). Further, the growth was 36% with UACC-62 melanoma, -74.6% (active) with LOX IMVI melanoma, -12.6% (active) with SK-MEL-28 melanoma and 20.8% in the test with SK-MEL-2 melanoma.
In the case of `Cc1cc(N(CCCNc2ccnc3cc(Cl)ccc23)Cc2ccc3c(c2)OCO3)nc(N2CCOCC2)n1`, the growth was 3.19% (active) in the test on HT29 colon; 61.4% with SNB-75 CNS; 32.3% in the test on SNB-19 CNS; 5.18% (active) in the test on U251 CNS; 27.1% with PC-3 prostate; -88.1% (active) with SK-MEL-5 melanoma. The growth with UACC-62 melanoma was 27.1%; with LOX IMVI melanoma it was -24.2% (active); in the test on SK-MEL-28 melanoma, -44.7% (active); with SK-MEL-2 melanoma, 32.4%.
Regarding `Cc1ccc(C(=O)Nc2cccc(F)c2)cc1NC(=O)C1(c2ncnc3[nH]ccc23)CC1`, the growth is 52.5% with HT29 colon; 95.8% with SNB-75 CNS; 120% in the test on SNB-19 CNS; 93.6% in the test on U251 CNS; 92.2% in the test on PC-3 prostate; 74.3% with SK-MEL-5 melanoma. Moreover, the growth was 54.5% in the test on UACC-62 melanoma, 42.1% with LOX IMVI melanoma, 83.3% with SK-MEL-28 melanoma and 14.5% with SK-MEL-2 melanoma.
Consider `COc1ccc(Cl)cc1C(=O)Nc1nc2ccc(Cl)cc2s1`, for which the growth was 109% in the test with HT29 colon; 74.3% with SNB-75 CNS; 103% with SNB-19 CNS; 87.3% in the test on U251 CNS; 84.4% with PC-3 prostate; 92.8% in the test with SK-MEL-5 melanoma. For the same molecule, the growth in the test with UACC-62 melanoma was 91.5%; in the test on LOX IMVI melanoma it was 81.2%; in the test on SK-MEL-28 melanoma, 105%; in the test on SK-MEL-2 melanoma, 104%.
Consider `COc1ccc(/C(=C2\O[C@@H]([C@H]3COC(C)(C)O3)[C@H]3OC(C)(C)O[C@@H]23)c2cc(OC)c(OC)c(OC)c2)cc1O`, for which the growth in the test on HT29 colon is 107%; with SNB-75 CNS, 6.11% (active); in the test on SNB-19 CNS it was 47.4%; with U251 CNS it was 46.2%; in the test with PC-3 prostate it was 30.6%; in the test with SK-MEL-5 melanoma, 59.6%. Also, the growth in the test with UACC-62 melanoma was 93.2%; with LOX IMVI melanoma it was 36.9%; in the test with SK-MEL-28 melanoma, 59.6%; with SK-MEL-2 melanoma, 103%.
Turning to `COc1cc(C(=O)/C=C/c2cc(-c3cc(OC)c(OC)c(OC)c3)n[nH]2)cc(OC)c1OC`, the growth was -47.5% (active) with HT29 colon; 54.9% with SNB-75 CNS; 55.4% with SNB-19 CNS; -57.9% (active) in the test with U251 CNS; 12.9% in the test on PC-3 prostate; 21.3% in the test with SK-MEL-5 melanoma. For the same molecule, the growth in the test with UACC-62 melanoma was 51%; in the test with LOX IMVI melanoma, -62.7% (active); in the test with SK-MEL-28 melanoma it was -59.5% (active); in the test on SK-MEL-2 melanoma it was 4.38% (active).
For `CCCCN(CCCC)CCCCCCCCC(O)c1cc2ccccc2c2ccccc12` (stereo not given), the growth in the test with HT29 colon was 32.9%; in the test with SNB-75 CNS, 61.8%; in the test on SNB-19 CNS, 67.9%; with U251 CNS, 49.3%; with PC-3 prostate, 45.2%; with SK-MEL-5 melanoma, 70%. The growth was 61.8% with UACC-62 melanoma, 49.2% in the test on LOX IMVI melanoma, 79.6% in the test on SK-MEL-28 melanoma and 84.7% in the test on SK-MEL-2 melanoma.
On to `Cc1[nH]nc2c1C(c1cnn(C)c1)C(C#N)=C(N)O2` (stereo not given), for which the growth is 114% in the test on HT29 colon; 73.6% in the test with SNB-75 CNS; 98.2% in the test on SNB-19 CNS; 102% in the test on U251 CNS; 91.2% in the test on PC-3 prostate; 105% in the test on SK-MEL-5 melanoma. For the same molecule, the growth in the test with UACC-62 melanoma is 111%; with LOX IMVI melanoma, 94.9%; in the test on SK-MEL-28 melanoma, 110%; with SK-MEL-2 melanoma it was 93.8%.
Turning to `CCN(CC)CCNc1ccc(CO)c2oc3cc(Cl)ccc3c(=O)c12`, the growth is 52.8% in the test with HT29 colon; 69.7% in the test on SNB-75 CNS; 97% in the test with SNB-19 CNS; 79.7% in the test with U251 CNS; 77.4% with PC-3 prostate; 53.9% with SK-MEL-5 melanoma. Also, the growth is 73.1% in the test on UACC-62 melanoma, 70.5% with LOX IMVI melanoma, 97.8% with SK-MEL-28 melanoma and 128% in the test with SK-MEL-2 melanoma.
`N#Cc1cc(-c2cc3ccccc3o2)oc1N`: the growth in the test with HT29 colon is 7.97% (active); with SNB-75 CNS, 24.4%; with SNB-19 CNS, 24.5%; in the test with U251 CNS it was 3.63% (active); in the test on PC-3 prostate, -24.5% (active); with SK-MEL-5 melanoma it was -86.7% (active). The growth in the test with UACC-62 melanoma is 29.2%; with LOX IMVI melanoma, 3.98% (active); in the test with SK-MEL-28 melanoma it was 41.2%; with SK-MEL-2 melanoma, 10.2%.
Regarding `C=C(C(=O)c1ccccc1)C(NC(C)(C)C)c1ccccc1` (stereo not given), the growth was -26.1% (active) in the test with HT29 colon; 53.6% in the test on SNB-75 CNS; 80.8% with SNB-19 CNS; 4.4% (active) with U251 CNS; 5.45% (active) in the test on PC-3 prostate; -25.6% (active) in the test with SK-MEL-5 melanoma. Moreover, the growth in the test with UACC-62 melanoma was 0.104% (active); in the test on LOX IMVI melanoma it was -82.2% (active); with SK-MEL-28 melanoma it was 9.1% (active); in the test on SK-MEL-2 melanoma, -13.9% (active).
Consider `O=c1cc(-c2ccccc2)[nH]n1-c1nc2ccccc2[nH]1`, for which the growth is 87.1% in the test on HT29 colon; 64.4% in the test with SNB-75 CNS; 53.1% with SNB-19 CNS; 31.7% in the test on U251 CNS; 56.6% in the test with PC-3 prostate; 34.1% in the test on SK-MEL-5 melanoma. For the same molecule, the growth in the test with UACC-62 melanoma was 36.5%; in the test with LOX IMVI melanoma, 27.8%; with SK-MEL-28 melanoma, 74.1%; in the test on SK-MEL-2 melanoma, 68.5%.
